The results in this text go back to PubChem BioAssay.

By inhibition is commonly meant the drop in the measured response relative to a control, in per cent.

A short description of assay [1]: antimalarial activity against Dd2 strain (AID 2302;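 active means growth inhibition above 50% at the single 2 µM test dose, taken to imply half-maximal potency below 2 µM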;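 further: 0% = DMSO untreated growth and 100% = chloroquine plus artemisinin killed control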). The conditions noted are these: P. falciparum Dd2 in RBCs, LDH growth readout, 72 h; at 2 µM; active compounds read high.
A short description of assay [2]: HepG2 cytotoxicity, primary screen, cytotoxicity control for P. falciparum antimalarial project, cell-based, ATP luminescence (AID 2303;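 active means inhibition above 50%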;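 further: 0% = DMSO wells and 100% = digitonin-killed cells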). The conditions noted are these: HepG2 viability, 24-48 h, at 10 µM, active compounds read high.
The target in assay [3] is L-lactate dehydrogenase (Plasmodium falciparum (isolate CDC / Honduras)) (UniProt Q27743). Nature of the assay: PfLDH activity inhibition – cell lysate, 3D7 strain, counter-screen for P. falciparum growth inhibition project (AID 2304).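 Further: 0% = vehicle and 100% = reference inhibitor.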 To be noted: P. falciparum 3D7 crude extract, LDH APAD/NBT absorbance; at 2 µM; active compounds read high.
Sequence of L-lactate dehydrogenase (Plasmodium falciparum (isolate CDC / Honduras)) (Q27743 whole entry, looked up): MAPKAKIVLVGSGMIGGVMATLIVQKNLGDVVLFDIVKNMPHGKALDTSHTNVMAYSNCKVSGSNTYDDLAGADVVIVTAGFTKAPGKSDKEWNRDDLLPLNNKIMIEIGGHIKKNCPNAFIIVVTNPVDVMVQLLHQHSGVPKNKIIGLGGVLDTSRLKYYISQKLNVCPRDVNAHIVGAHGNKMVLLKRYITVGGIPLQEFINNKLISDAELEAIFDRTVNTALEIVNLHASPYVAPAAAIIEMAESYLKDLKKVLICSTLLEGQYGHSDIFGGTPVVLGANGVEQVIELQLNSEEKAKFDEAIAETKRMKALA
Assay [4] can be described thus: inhibition of 3D7 malaria parasite growth – strain 3D7 (AID 2306).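 Further: 0% = DMSO wells and 100% = chloroquine plus artemisinin control wells.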 The conditions noted are these: P. falciparum 3D7 erythrocytic growth, LDH absorbance, 72 h; at 2 µM; active compounds read high.
Assay [5] concerns the target Calcium-dependent protein kinase 1 (Plasmodium falciparum (isolate 3D7)) (UniProt P62344). Kind of assay: PfCDPK1 kinase inhibitors, biochemical, TCAMS library (AID 1159585; cut-off not given, nearly all actives have IC50 up to about 0.98 µM;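 further: inhibitors leave more ATP so luminescence rises with inhibition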). To be noted: recombinant PfCDPK1, Kinase-Glo ATP depletion luminescence.
The target in assay [6] is Plasmodium falciparum protein kinase 6 (PK6, PF3D7_1337100) (UniProt Q8IDW1). Kind of assay: PfPK6 kinase inhibitors, biochemical, TCAMS library (AID 1159586). To be noted: recombinant PfPK6, Kinase-Glo ATP depletion luminescence. In general terms: In Kinase-Glo more light means more ATP remaining.
Sequence of Plasmodium falciparum protein kinase 6 (PK6, PF3D7_1337100) (Q8IDW1 1-305): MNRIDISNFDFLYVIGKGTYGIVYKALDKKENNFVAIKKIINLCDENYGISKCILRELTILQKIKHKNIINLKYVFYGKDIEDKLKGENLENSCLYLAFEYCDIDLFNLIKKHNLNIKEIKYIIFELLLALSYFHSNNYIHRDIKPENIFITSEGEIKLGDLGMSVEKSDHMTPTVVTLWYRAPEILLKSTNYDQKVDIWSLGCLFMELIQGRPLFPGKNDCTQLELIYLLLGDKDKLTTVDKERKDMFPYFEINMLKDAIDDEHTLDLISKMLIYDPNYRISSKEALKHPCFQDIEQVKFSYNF
The target of assay [7] is Protein kinase 7 (PK7), Plasmodium falciparum 3D7 (PF3D7_0213400) (UniProt Q7YTF7). Nature of the assay: inhibition of Plasmodium PK7 catalytic activity – biochemical, TCAMS antimalarial set, Kinase-Glo luminescence (AID 1159587). The conditions noted are these: recombinant PfPK7, Kinase-Glo ATP depletion luminescence.
Sequence of Protein kinase 7 (PK7), Plasmodium falciparum 3D7 (PF3D7_0213400) (Q7YTF7 1-343): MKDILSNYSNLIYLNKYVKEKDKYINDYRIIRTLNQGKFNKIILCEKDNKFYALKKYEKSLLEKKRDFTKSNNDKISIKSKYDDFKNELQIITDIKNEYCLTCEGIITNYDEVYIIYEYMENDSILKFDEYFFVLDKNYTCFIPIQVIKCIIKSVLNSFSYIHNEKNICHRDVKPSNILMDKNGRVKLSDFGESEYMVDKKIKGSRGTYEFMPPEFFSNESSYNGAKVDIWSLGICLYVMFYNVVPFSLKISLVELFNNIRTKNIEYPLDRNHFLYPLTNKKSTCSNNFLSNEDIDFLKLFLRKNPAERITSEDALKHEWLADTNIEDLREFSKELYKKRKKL
The target in assay [8] is Calcium-dependent protein kinase 4 (Plasmodium falciparum (isolate 3D7)) (UniProt Q8IBS5). Kind of assay: PfCDPK4 kinase inhibitors, biochemical, TCAMS library (AID 1159588; cut-off not given, nearly all actives have IC50 up to about 0.91 µM). The conditions noted are these: recombinant PfCDPK4, Kinase-Glo ATP depletion luminescence.
Sequence of Calcium-dependent protein kinase 4 (Plasmodium falciparum (isolate 3D7)) (Q8IBS5 whole entry, looked up): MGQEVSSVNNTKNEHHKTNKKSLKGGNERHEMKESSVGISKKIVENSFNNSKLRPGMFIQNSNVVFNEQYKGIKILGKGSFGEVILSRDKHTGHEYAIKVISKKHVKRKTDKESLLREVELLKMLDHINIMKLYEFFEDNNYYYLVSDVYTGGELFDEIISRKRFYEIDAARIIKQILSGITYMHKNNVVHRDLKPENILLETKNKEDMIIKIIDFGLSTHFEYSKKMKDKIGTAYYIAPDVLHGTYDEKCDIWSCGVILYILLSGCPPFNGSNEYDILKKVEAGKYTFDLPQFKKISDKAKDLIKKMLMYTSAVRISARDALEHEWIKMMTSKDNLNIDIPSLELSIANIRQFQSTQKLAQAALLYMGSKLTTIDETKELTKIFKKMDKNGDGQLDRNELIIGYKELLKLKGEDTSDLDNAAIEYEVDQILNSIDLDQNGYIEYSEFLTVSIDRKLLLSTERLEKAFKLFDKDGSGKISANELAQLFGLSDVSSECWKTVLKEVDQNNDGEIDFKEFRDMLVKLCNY

The structures appear in SMILES notation. Unmarked numbers belong to inactive results. For some of these results: Measured potencies and affinities stand elsewhere. The source made the active and inactive calls. Unless noted, how the calls were made is not given here.

Sequence of Calcium-dependent protein kinase 1 (Plasmodium falciparum (isolate 3D7)) (P62344 whole entry, looked up): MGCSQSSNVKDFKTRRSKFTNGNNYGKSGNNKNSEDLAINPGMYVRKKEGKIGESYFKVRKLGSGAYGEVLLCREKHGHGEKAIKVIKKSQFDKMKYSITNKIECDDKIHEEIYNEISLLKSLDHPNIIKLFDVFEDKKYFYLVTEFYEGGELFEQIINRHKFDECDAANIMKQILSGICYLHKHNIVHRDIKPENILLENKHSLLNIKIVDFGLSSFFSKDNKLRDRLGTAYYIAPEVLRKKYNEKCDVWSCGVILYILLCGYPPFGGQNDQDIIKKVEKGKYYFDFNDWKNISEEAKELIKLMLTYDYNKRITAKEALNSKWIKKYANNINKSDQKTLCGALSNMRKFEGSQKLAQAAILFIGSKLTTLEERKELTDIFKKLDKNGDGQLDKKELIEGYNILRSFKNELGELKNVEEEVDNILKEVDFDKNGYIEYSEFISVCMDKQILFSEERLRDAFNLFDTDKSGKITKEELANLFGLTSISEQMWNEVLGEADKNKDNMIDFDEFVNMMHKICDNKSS

For the molecule `CC(C)c1cn2c3c(cc(C(=O)N[C@@H](Cc4ccccc4)[C@H](O)CNC4CCCCC4)cc13)N(C)S(=O)(=O)CC2`, the growth inhibition in assay [1] is 99% (active); in assay [4], 98% (active). For the same molecule, the results for the inhibition in assay [2] and in assay [3] were 9% and 0%, respectively. Besides, the result in assay [5], in assay [6], in assay [7] and in assay [8] was inactive.
As to `O=C(CCc1cnc[nH]1)Nc1cccc(-c2ccc(-c3nc4ccccc4[nH]3)cc2)c1`, the growth inhibition in assay [1] was 60% (active); in assay [4], 100% (active). Further, the inhibition in assay [2] is 24%; in assay [3], 1%. The outcome in assay [5], in assay [6], in assay [7] and in assay [8] was inactive.
Consider `C(=N\Nc1nccc2sc(-c3cccnc3)cc12)/c1cccnc1`, for which the growth inhibition in assay [1] is 54% (active); in assay [4], 98% (active). Besides, the inhibition in assay [2] and in assay [3] was 5% each time. Further, the result in assay [5], in assay [6], in assay [7] and in assay [8] was inactive.
In the case of `CN(C)CCCOc1ccc(CNCC(C)(C)c2nc(-c3ccc(Cl)c(O)c3)c(-c3ccncc3)[nH]2)cc1`, the growth inhibition in assay [1] was 58% (active); in assay [4] it was 102% (active). The inhibition was 64% (active) in assay [2] and -2% in assay [3]. Moreover, the result in assay [5], in assay [6], in assay [7] and in assay [8] was inactive.
As to `O=c1[nH]ccc2nc(N[C@@H]3CCNC3)nc(Nc3cccc(S(=O)(=O)N4CCOCC4)c3)c12`, the growth inhibition was 98% (active) in assay [1] and 90% (active) in assay [4]. The inhibition in assay [2] is 0%; in assay [3] it was 4%. Besides, the result in assay [5], in assay [6], in assay [7] and in assay [8] was inactive.
For the molecule `Oc1cc(Nc2ccnc3cc(-c4cccc(CN5CCOCC5)c4)ccc23)c(F)cc1Cl`, the growth inhibition in assay [1] was 89% (active); in assay [4], 100% (active). Further, the figures for the inhibition in assay [2] and in assay [3] were 12% and -4%, respectively. Also, the result in assay [5], in assay [6], in assay [7] and in assay [8] was inactive.
Turning to `COc1ccc(CNCc2ccsc2)cc1-c1ccc(S(=O)(=O)NCCN2CCCC2)s1`, the growth inhibition in assay [1] was 34%; in assay [4], 101% (active). Besides, the results for the inhibition in assay [2] and in assay [3] were 39% and -7%, respectively. Besides, the outcome in assay [5], in assay [6], in assay [7] and in assay [8] was inactive.
Turning to `Cc1cc(N2CCC(NS(=O)(=O)c3ccc(F)cc3)CC2)nc(Nc2cccc(C#N)c2)n1`, the results for the growth inhibition in assay [1] and in assay [4] were 65% (active) and 97% (active), respectively. Besides, the inhibition is 20% in assay [2] and -4% in assay [3]. Further, the outcome in assay [5], in assay [6], in assay [7] and in assay [8] was inactive.
Turning to `Cc1cc2nc(-c3ccc(/C=C/C(=O)NCc4ccc(Cl)c(Cl)c4)cc3)[nH]c2cc1C`, the growth inhibition in assay [1] is 83% (active); in assay [4] it was 98% (active). Also, the values for the inhibition in assay [2] and in assay [3] were 32% and -1%, respectively. For the same molecule, the outcome in assay [5], in assay [6], in assay [7] and in assay [8] was inactive.
As to `Cc1cccc(-c2nc(Nc3ccncc3)c3cc(N(C)C)ccc3n2)n1`, the growth inhibition in assay [1] is 63% (active); in assay [4] it was 98% (active). Moreover, the values for the inhibition in assay [2] and in assay [3] were 5% and -2%, respectively. The outcome in assay [5], in assay [6], in assay [7] and in assay [8] was inactive.
Take `CS(=O)(=O)NCCCNCc1cccc(-c2ccc(-c3nc4ccc(C(F)(F)F)cc4[nH]3)cc2)c1`: the growth inhibition is 85% (active) in assay [1] and 100% (active) in assay [4]. The inhibition is 17% in assay [2] and -4% in assay [3]. Moreover, the outcome in assay [5], in assay [6], in assay [7] and in assay [8] was inactive.
Consider `O=c1cc(NCCCNCc2cccc(SC(F)(F)F)c2)[nH]c2ccccc12`, for which the values for the growth inhibition in assay [1] and in assay [4] were 94% (active) and 100% (active), respectively. Besides, the values for the inhibition in assay [2] and in assay [3] were -9% and 6%, respectively. Also, the result in assay [5], in assay [6], in assay [7] and in assay [8] was inactive.
Regarding `COc1c(C2CCN(CCN3CCC(NC(=O)c4ccc(-c5ccc(C(F)(F)F)cc5)cc4)CC3)CC2)ccc2c1CCCC2`, the growth inhibition in assay [1] is 35%; in assay [4], 82% (active). In addition, the inhibition in assay [2] is 42%; in assay [3] it was 0%. In addition, the result in assay [5], in assay [6], in assay [7] and in assay [8] was inactive.
As to `CCCCCc1cnc2nc(N)nc(N)c2c1C`, the growth inhibition in assay [1] is 23%; in assay [4], 96% (active). Moreover, the inhibition was 64% (active) in assay [2] and -3% in assay [3]. Moreover, the result in assay [5], in assay [6], in assay [7] and in assay [8] was inactive.
For `O=C(NCCc1ccccc1)[C@H](Cc1ccccc1)Nc1ccnc(NCC2CCCCC2)n1`, the growth inhibition in assay [1] is 53% (active); in assay [4] it was 86% (active). Besides, the inhibition was 11% in assay [2] and 2% in assay [3]. In addition, the outcome in assay [5], in assay [6], in assay [7] and in assay [8] was inactive.
Take `Nc1ccc(-c2nc3ccc(Cc4ccc5nc(-c6ccc(N)cc6)[nH]c5c4)cc3[nH]2)cc1`: the growth inhibition was 96% (active) in assay [1] and 100% (active) in assay [4]. Moreover, the inhibition was 47% in assay [2] and 2% in assay [3]. Moreover, the outcome in assay [5], in assay [6], in assay [7] and in assay [8] was inactive.
As to `COc1cc(Cc2cnc(N)nc2N)cc(OCCCCCCN2C(=O)c3ccccc3C2=O)c1OC`, the growth inhibition was 3% in assay [1] and 95% (active) in assay [4]. Also, the inhibition in assay [2] is 15%; in assay [3] it was 2%. In addition, the outcome in assay [5], in assay [6], in assay [7] and in assay [8] was inactive.
With `Cc1[nH]c(C)c(-c2csc3ccccc23)c(=O)c1Cl`, the growth inhibition is 75% (active) in assay [1] and 97% (active) in assay [4]. The results for the inhibition in assay [2] and in assay [3] were 7% and 6%, respectively. Also, the result in assay [5], in assay [6], in assay [7] and in assay [8] was inactive.
For `CC(C)CNCc1cccc(-c2cccc(CNc3ccc4ncccc4c3)c2)c1`, the values for the growth inhibition in assay [1] and in assay [4] were 28% and 92% (active), respectively. Further, the inhibition in assay [2] is 23%; in assay [3] it was 6%. The outcome in assay [5], in assay [6], in assay [7] and in assay [8] was inactive.
In the case of `NC(=NCCCCCCCCN=C(N)Nc1ccc(Cl)cc1)Nc1ccc(Cl)cc1`, the growth inhibition in assay [1] is 89% (active); in assay [4] it was 93% (active). Besides, the figures for the inhibition in assay [2] and in assay [3] were 10% and -5%, respectively. The result in assay [5], in assay [6], in assay [7] and in assay [8] was inactive.
